# Like-named read-outs stand apart in the source and are kept apart here.
# Assays:
# AURKA = conditions: read-out: apparent Kd, n = 1
# CHEK1 = conditions: read-out: apparent Kd, n = 1
substance,measurement,setting,value
Lestaurtinib,potency estimated from few doses,"AURKA; compound concentrations:100 nM and 1000 nM (sheet 'Lestaurtinib' of Supplementary Table 1),run:Lestaurtinib_02741_R2,Plate:MR023",19.9 nM
same,potency estimated from few doses,"AURKA; compound concentrations:100 nM and 1000 nM (sheet 'Lestaurtinib' of Supplementary Table 1),run:Lestaurtinib_02741_R3,Plate:MR023",23.2 nM
same,potency estimated from few doses,"AURKA; compound concentrations:100 nM and 1000 nM (sheet 'Lestaurtinib' of Supplementary Table 1),run:Lestaurtinib_02748_R2,Plate:MR024",22.5 nM
same,potency estimated from few doses,"AURKA; compound concentrations:100 nM and 1000 nM (sheet 'Lestaurtinib' of Supplementary Table 1),run:Lestaurtinib_02748_R3,Plate:MR024",22.2 nM
same,potency estimated from few doses,"AURKA; compound concentrations:100 nM and 1000 nM (sheet 'Lestaurtinib' of Supplementary Table 1),run:Lestaurtinib_02752_R1,Plate:MR025",19 nM
same,potency estimated from few doses,"AURKA; compound concentrations:100 nM and 1000 nM (sheet 'Lestaurtinib' of Supplementary Table 1),run:Lestaurtinib_02752_R2,Plate:MR025",16 nM
same,potency estimated from few doses,"AURKA; compound concentrations:100 nM and 1000 nM (sheet 'Lestaurtinib' of Supplementary Table 1),run:Lestaurtinib_02752_R3,Plate:MR025",19.7 nM
same,potency estimated from few doses,"AURKA; compound concentrations:100 nM and 1000 nM (sheet 'Lestaurtinib' of Supplementary Table 1),run:Lestaurtinib_02765_R2,Plate:MR026",23.1 nM
same,potency estimated from few doses,"AURKA; compound concentrations:100 nM and 1000 nM (sheet 'Lestaurtinib' of Supplementary Table 1),run:Lestaurtinib_02766_R1,Plate:MR027",17.5 nM
same,potency estimated from few doses,"AURKA; compound concentrations:100 nM and 1000 nM (sheet 'Lestaurtinib' of Supplementary Table 1),run:Lestaurtinib_02766_R2,Plate:MR027",17 nM
same,potency estimated from few doses,"AURKA; compound concentrations:100 nM and 1000 nM (sheet 'Lestaurtinib' of Supplementary Table 1),run:Lestaurtinib_02766_R3,Plate:MR027",19.1 nM
same,potency estimated from few doses,"AURKA; compound concentrations:100 nM and 1000 nM (sheet 'Lestaurtinib' of Supplementary Table 1),run:Lestaurtinib_02768_R1,Plate:MR028",20.8 nM
same,potency estimated from few doses,"AURKA; compound concentrations:100 nM and 1000 nM (sheet 'Lestaurtinib' of Supplementary Table 1),run:Lestaurtinib_02768_R3,Plate:MR028",19.7 nM
same,potency estimated from few doses,"AURKA; compound concentrations:100 nM and 1000 nM (sheet 'Lestaurtinib' of Supplementary Table 1),run:Lestaurtinib_02795_R3,Plate:MR022",60.5 nM
same,potency estimated from few doses,"AURKA; compound concentrations:100 nM and 1000 nM (sheet 'Lestaurtinib' of Supplementary Table 1),run:Lestaurtinib_02802_R1,Plate:MR029",16.2 nM
same,potency estimated from few doses,"AURKA; compound concentrations:100 nM and 1000 nM (sheet 'Lestaurtinib' of Supplementary Table 1),run:Lestaurtinib_02802_R2,Plate:MR029",15.9 nM
same,potency estimated from few doses,"AURKA; compound concentrations:100 nM and 1000 nM (sheet 'Lestaurtinib' of Supplementary Table 1),run:Lestaurtinib_02802_R3,Plate:MR029",14.1 nM
same,potency estimated from few doses,"AURKA; compound concentrations:100 nM and 1000 nM (sheet 'Lestaurtinib' of Supplementary Table 1),run:Lestaurtinib_02896_R1,Plate:MR030",15.4 nM
same,potency estimated from few doses,"AURKA; compound concentrations:100 nM and 1000 nM (sheet 'Lestaurtinib' of Supplementary Table 1),run:Lestaurtinib_02896_R2,Plate:MR030",16.3 nM
same,potency estimated from few doses,"AURKA; compound concentrations:100 nM and 1000 nM (sheet 'Lestaurtinib' of Supplementary Table 1),run:Lestaurtinib_02896_R3,Plate:MR030",16.2 nM
same,potency estimated from few doses,"AURKA; compound concentrations:100 nM and 1000 nM (sheet 'Lestaurtinib' of Supplementary Table 1),run:Lestaurtinib_03172_R1,Plate:MR031",17 nM
same,potency estimated from few doses,"AURKA; compound concentrations:100 nM and 1000 nM (sheet 'Lestaurtinib' of Supplementary Table 1),run:Lestaurtinib_03252_R1,Plate:MR032",16.3 nM
same,potency estimated from few doses,"AURKA; compound concentrations:100 nM and 1000 nM (sheet 'Lestaurtinib' of Supplementary Table 1),run:Lestaurtinib_03260_R1,Plate:MR033",27.5 nM
same,potency estimated from few doses,"AURKA; compound concentrations:100 nM and 1000 nM (sheet 'Lestaurtinib' of Supplementary Table 1),run:Lestaurtinib_03260_R3,Plate:MR033",22.2 nM
same,potency estimated from few doses,"CHEK1; compound concentrations:100 nM and 1000 nM (sheet 'Lestaurtinib' of Supplementary Table 1),run:Lestaurtinib_02339_R1,Plate:MR001",99.6 nM
same,potency estimated from few doses,"CHEK1; compound concentrations:100 nM and 1000 nM (sheet 'Lestaurtinib' of Supplementary Table 1),run:Lestaurtinib_02339_R2,Plate:MR001",72.8 nM
same,potency estimated from few doses,"CHEK1; compound concentrations:100 nM and 1000 nM (sheet 'Lestaurtinib' of Supplementary Table 1),run:Lestaurtinib_02339_R3,Plate:MR001",71.3 nM
same,potency estimated from few doses,"CHEK1; compound concentrations:100 nM and 1000 nM (sheet 'Lestaurtinib' of Supplementary Table 1),run:Lestaurtinib_02364_R1,Plate:MR002",67.1 nM
same,potency estimated from few doses,"CHEK1; compound concentrations:100 nM and 1000 nM (sheet 'Lestaurtinib' of Supplementary Table 1),run:Lestaurtinib_02364_R3,Plate:MR002",86.4 nM
same,potency estimated from few doses,"CHEK1; compound concentrations:100 nM and 1000 nM (sheet 'Lestaurtinib' of Supplementary Table 1),run:Lestaurtinib_02367_R2,Plate:MR003",78 nM
same,potency estimated from few doses,"CHEK1; compound concentrations:100 nM and 1000 nM (sheet 'Lestaurtinib' of Supplementary Table 1),run:Lestaurtinib_02381_R1,Plate:MR004",78.7 nM
same,potency estimated from few doses,"CHEK1; compound concentrations:100 nM and 1000 nM (sheet 'Lestaurtinib' of Supplementary Table 1),run:Lestaurtinib_02381_R3,Plate:MR004",61.8 nM
same,potency estimated from few doses,"CHEK1; compound concentrations:100 nM and 1000 nM (sheet 'Lestaurtinib' of Supplementary Table 1),run:Lestaurtinib_02407_R1,Plate:MR005",73.9 nM
same,potency estimated from few doses,"CHEK1; compound concentrations:100 nM and 1000 nM (sheet 'Lestaurtinib' of Supplementary Table 1),run:Lestaurtinib_02407_R2,Plate:MR005",71 nM
same,potency estimated from few doses,"CHEK1; compound concentrations:100 nM and 1000 nM (sheet 'Lestaurtinib' of Supplementary Table 1),run:Lestaurtinib_02422_R1,Plate:MR006",70.8 nM
same,potency estimated from few doses,"CHEK1; compound concentrations:100 nM and 1000 nM (sheet 'Lestaurtinib' of Supplementary Table 1),run:Lestaurtinib_02422_R2,Plate:MR006",31 nM
same,potency estimated from few doses,"CHEK1; compound concentrations:100 nM and 1000 nM (sheet 'Lestaurtinib' of Supplementary Table 1),run:Lestaurtinib_02422_R3,Plate:MR006",76.2 nM
same,potency estimated from few doses,"CHEK1; compound concentrations:100 nM and 1000 nM (sheet 'Lestaurtinib' of Supplementary Table 1),run:Lestaurtinib_02437_R2,Plate:MR007",67.9 nM
